Sampled rows, rich in hits. Any-hit rate of the full collection: about 1.8%.
Beta cell apopt: blocks beta cell apoptosis; INS-1E cytokine-induced death, ATP luminescence, 48 h; percent of positive-control rescue, neutral wells zero; protection from apoptosis, % (no concentration beside the values); hit rate 0.8% among 300,000; AID 435005;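 active = Every replicate reaches about 75%, or at least half do and their mean reaches it too, limit read from the data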;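 also: 0% = cytokine-treated negative control wells and 100% = positive control rescue; higher means more ATP so stronger rescue from cytokine killing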
697 NFkB inh: lowers PMA/ionomycin-induced NF-kB signal in 697 B cells. 697 B-cell NF-kB luciferase reporter, 16 h. inhibition, % at 4 µM. hit rate 0.33% among 330,000; in the data active = inhibition above about 35%
Gli-Sufu block: blocks Gli-Sufu signaling in a luciferase reporter | Sufu-KO-LIGHT fibroblasts, Gli luciferase reporter luminescence | inhibition, % at 5 µM | hit rate 0.74% among 340,000;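 active = inhibition above about 55%, limit read from the data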;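 also: 0% = DMSO-treated cells and 100% = wells with medium but no cells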
Jurkat NFkB inh: lowers PMA/ionomycin-induced NF-kB signal in Jurkat cells; AID 435003; inhibition, % at 4 µM; hit rate 0.53% among 330,000; PMA/ionomycin-induced NF-kB luciferase reporter, luminescence; in the data active = inhibition above about 50%
Gli antag conf: Gli-SUFU antagonism confirmation, single concentration. shares compounds with Gli-Sufu block. Sufu-KO-LIGHT cells, Gli luciferase reporter, luminescence. inhibition, % at 5 µM. hit rate 40% among 2,500. AID 602428;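 active = mean inhibition at 5 µM reaching about 45%, limit read from the data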;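 also: plate controls were DMSO-treated cells for no effect and wells lacking cells for full effect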
Gli cytotox: counter-screen for Gli-SUFU antagonists: cytotoxicity | hit rate 32% among 2,500 | shares compounds with Gli-Sufu block | cytotoxicity, % at 5 µM | Sufu-KO-LIGHT cells cytotoxicity, ATP luminescence;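 active = mean cytotoxicity at 5 µM above about 25%, limit read from the data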;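 also: cells exposed to compound overnight for roughly 16 to 18 hours; plate controls were DMSO wells with cells for no effect and medium without cells for full effect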
Wnt3a cs: Wnt3a reporter inhibition counter-screen; inhibition, % at 6.25 µM; AID 651995; hit rate 20% among 2,500; shares compounds with Gli-Sufu block; Wnt-LIGHT cells, Wnt3a-driven luciferase reporter, luminescence;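 active = mean inhibition above about 25%, limit read from the data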
The depositor's hits bear a star; ? = inconclusive; . = no result shown.

SMILES | Beta cell apopt | 697 NFkB inh | Gli-Sufu block | Jurkat NFkB inh | Gli antag conf | Gli cytotox | Wnt3a cs
CCOC(=O)C(=CNc1cc(Cl)c(-c2ccco2)c(Cl)c1)C(=O)OCC | 2.6 | 4.9 | 60.0* | 6.9 | 13.3 | 7.3 | -12.4
CCOC(=O)c1ccc(NC(=O)CSc2nnc(CNC(=O)c3ccco3)o2)cc1 | -3.8 | -14.0 | -5.3 | -1.7 | . | . | .
O=C(Oc1c(CN2CCOCC2)cc(Cl)c2cccnc12)c1ccccc1 | ? | -11.8 | 74.8* | 22.8 | 26.5 | 32.0* | -7.0
CCOC(=O)c1c(N)sc(C(N)=O)c1C | -6.0 | 17.7 | 2.1 | 8.0 | . | . | .
CCOc1ccccc1N1CCN(C(=O)CNC(=O)c2ccc(OC)c(OC)c2)CC1 | -2.3 | -5.0 | 71.2* | -13.5 | 9.9 | 8.9 | -27.1
Cc1ccc(-n2c(SCC(=O)N/N=C/c3ccccc3C(=O)O)nnc2-c2ccc(Cl)cc2)cc1 | -5.4 | 28.5 | -1.0 | -1.2 | . | . | .
COc1ccccc1N1CCN(C(=O)C2CCN(S(=O)(=O)c3ccc4c(c3)CC(C)N4C(=O)C3CC3)CC2)CC1 (stereo not drawn) | 5.5 | -15.5 | 11.3 | 2.3 | . | . | .
Cc1cc(C)cc(-n2ccn(CC(=O)NCCc3ccccc3)c(=O)c2=O)c1 | -5.0 | -18.8 | 54.0 | -8.4 | 14.4 | 16.6 | -20.4
C(#Cc1ccccc1)C[N+]1(CC#Cc2ccccc2)CCCCC1 | . | -40.2 | 81.4* | 24.8 | 78.6* | 37.7* | 24.3
Cc1cc(-c2ccccc2)cc(-c2ccccc2)[n+]1C | 9.5 | -10.7 | 64.7* | 8.8 | 70.4* | 26.9* | 19.6
Cc1c(NS(=O)(=O)c2ccc(NC(=O)CCC(=O)O)cc2)c(=O)n(-c2ccccc2)n1C | -10.6 | 7.9 | 62.6* | -20.6 | 5.2 | 14.1 | -33.2
Cc1cc(=O)oc(C)c1C(=O)NCCN1CCOCC1 | -0.7 | 15.5 | 71.6* | 0.0 | 28.3 | -6.1 | 25.5*
COc1ccc(OC)c(CNC(=O)CCS(=O)(=O)c2ccc3c(c2)oc(=O)n3C)c1 | -7.5 | 19.2 | 4.6 | -0.1 | . | . | .
COc1ccc(-n2cc(-c3ccccc3)nc2SC)cc1 | -1.8 | -58.0 | -63.8 | -60.1 | . | . | .
Cc1ccc(OCc2cc(C(=O)NC3CCCCC3)no2)cn1 | . | -40.3 | 56.8* | 6.0 | 27.0 | 17.5 | -12.9
COc1cc(NC(=O)c2cc(-c3ccccc3)on2)cc(OC)c1OC | 2.2 | -10.5 | 3.5 | -1.8 | . | . | .
c1ccc2c(Nc3ccc4c(c3)OCCO4)c3c(nc2c1)CCCC3 | -2.7 | -29.7 | 52.4 | 12.4 | 31.7 | -2.1 | -23.8
COc1ccc(OC)c(-c2nnc(SCC(=O)NC3CCCCC3)o2)c1 | -5.1 | -1.1 | -0.4 | -1.2 | . | . | .
Cc1ccc(C)c(OCC(O)CN2CCC(CN3C(=O)c4cccc5cccc(c45)C3=O)CC2)c1 (stereo not drawn) | 67.4 | -43.6 | 50.7 | 41.1 | 33.4 | 12.6 | 28.2*
Cc1nc2ccccn2c1C(=O)NC1CCCc2ccccc21 (stereo not drawn) | 41.3 | -45.6 | 55.6* | 31.2 | 31.6 | 4.5 | 11.2
Cc1sc2ncnc(NCC(O)c3ccc([N+](=O)[O-])cc3)c2c1C (stereo not drawn) | 79.2* | 8.8 | 68.3* | 46.9 | 70.7* | 29.5* | 6.6
COc1cccc(C2N(c3ccccc3)CCN2c2ccccc2)c1OC | -1.5 | 4.4 | -3.5 | -18.8 | . | . | .
CCOC(=O)N1CCN(C(=O)c2ccc(CNS(=O)(=O)c3ccc(NC(C)=O)cc3)cc2)CC1 | 0.9 | -25.1 | -12.1 | 4.7 | . | . | .
Cc1cc(-c2cccs2)c2c(n1)sc1c(=O)[nH]c(=O)[nH]c12 | 2.1 | 7.2 | 84.0* | 10.3 | 4.3 | 30.7* | -27.4
COC(=O)C12OCC34C(CC5C(C)=C(O)C(=O)CC5(C)C3C(O)C1O)OC(=O)C(OC(=O)C=C(C)C)C24 (stereo not drawn) | . | . | 91.1* | . | 95.0* | 76.3* | 104.6*
SMILES | Beta cell apopt | 697 NFkB inh | Gli-Sufu block | Jurkat NFkB inh | Gli antag conf | Gli cytotox | Wnt3a cs
Cc1cc(C(=O)N/N=C2/CC(C)CC(C)(C)C2)c(C)o1 (stereo not drawn) | -1.5 | 17.1 | 52.0 | 5.0 | 22.4 | 21.9 | -2.0
Cc1cc(C)nc(/N=C(\N)Nc2ccc(-c3ccccc3)cc2)n1 | 39.8 | -37.8 | 67.4* | 40.0 | 37.3 | 18.1 | -94.9
O=C(NCCCN1CCOCC1)c1ccc(CSc2ccc(Cl)cc2)cc1 | -1.0 | -27.1 | 57.5* | -13.4 | 21.9 | 16.2 | -50.1
CCOC(=O)C1=C(CSc2nc(-c3ccccc3)ccc2C#N)OC(N)=C(C#N)C1c1cccnc1 (stereo not drawn) | 2.2 | -75.5 | 8.1 | -80.0 | . | . | .
Cc1ccc(C)c(NC(=O)C2CCN(S(=O)(=O)c3ccc4c(c3)NC(=O)CO4)CC2)c1 | 0.3 | 0.0 | 60.4* | 18.1 | 17.9 | 10.6 | -31.6
COC(=O)[C@@H]1CCCN1C(=O)c1ccc(OC2CCN(Cc3ccccn3)CC2)cc1 | -0.7 | 3.8 | -6.0 | -2.9 | . | . | .
CC1Sc2n(c3ccccc3[n+]2C)N=C1c1ccccc1 (stereo not drawn) | 36.8 | -50.8 | 59.4* | 24.2 | 74.9* | 27.0* | 12.1
COc1ccc(-c2cn(-c3ccc(OC)cc3)c3[n+]2-c2ccccc2CC3)cc1 | 131.6* | 27.2 | 88.4* | 40.2 | 90.9* | 46.5* | 25.9*
O/N=C/c1ccccc1OCc1ccccc1Cl | 0.9 | -28.9 | 3.6 | -3.8 | . | . | .
CCCC(=O)N1c2ccccc2[C@@H](N(C(C)=O)c2ccccc2)C[C@H]1C | . | 17.6 | 29.7 | -0.5 | . | . | .
CCNC(=S)Nc1cc(OC)c(NC(=O)c2ccco2)cc1OC | . | -24.3 | -4.3 | -40.4 | . | . | .
CCN(CC)CCNC(=O)c1ccc(NC(=O)c2cccc(S(=O)(=O)N3CCCCCC3)c2)cc1 | . | . | 51.4 | . | 14.3 | 19.3 | -21.6
CC(=O)Nc1ccc(CCCCc2ccccc2)cc1 | . | . | -12.0 | . | . | . | .
O=C(/C=C/c1ccco1)NCCc1ccc(F)cc1 | -1.7 | -18.3 | -21.4 | -27.7 | . | . | .
Cc1ccc(C#CC[N+]2(CC#Cc3ccc(C)cc3)CCCCC2)cc1 | 113.0* | 19.0 | 87.8* | 29.2 | 88.8* | 39.1* | -6.6
C/C(=N\Nc1ccc2nncn2n1)c1ccc(Br)s1 | 2.7 | -3.3 | 61.7* | -2.2 | 29.1 | 25.0 | -3.5
CC[C@]12c3[nH]c4cc(CCC(=O)N(C)C)ccc4c3CCN1C(=O)[C@@H](CC(=O)NCCN1CCOCC1)C[C@@H]2C(=O)N1CCN(C(=O)c2ccco2)CC1 | . | -0.3 | -11.2 | . | . | . | .
Cc1cccc(CCN2C(N(C)C)=NC[C@@H]2Cc2ccccc2)c1 | -8.8 | -5.8 | 32.6 | 7.8 | . | . | .
O=C(CCOc1ccccc1)Nc1ccnn1C1CCN(Cc2ccc(F)cc2)CC1 | -2.7 | -6.3 | 16.4 | -16.7 | . | . | .
COc1ccc(-c2noc(CCC(=O)Nc3cccnc3)n2)cc1 | -1.6 | 1.2 | -1.9 | 2.5 | . | . | .
Cc1ccc(NC(=O)c2ccc3nccnc3c2)c(C)c1 | -0.7 | -31.4 | -60.4 | -21.3 | . | . | .

High-throughput results deposited in PubChem BioAssay by several laboratories.
